# Screens as filed in PubChem BioAssay.
# Rows were chosen to be rich in hits. Some 6.6% of all compounds tested hit in one or more screens of this group.
# GDH-TPI counter: inhibits GDH-TPI coupling enzymes, artifact for Mtb FBA screen. GDH-TPI coupled enzyme counterscreen, NADH absorbance. inhibition, % at 4.8 µM. 360,000 tested, 1.2% active; in the data active = inhibition above about 30%
# BoNT-A LC inh2: blocks Botulinum neurotoxin A light chain protease | AID 588499 | inhibition, % at 10 µM | multiplex microsphere protease substrate cleavage, flow cytometry | 360,000 tested, 0.17% active
# BoNT F protease: inhibitors of Botulinum neurotoxin F light chain protease. Multiplex microsphere protease cleavage assay, flow cytometry. 360,000 tested, 0.22% active. inhibition, % at 10 µM; in the data active = inhibition above about 35%, passing the limit was not always enough; inconclusive = no clear call, values can overlap the other calls
# Autofluor counter: flagged as autofluorescent in microsphere protease counterscreen | compound autofluorescence counterscreen, microsphere flow cytometry; stronger effect = higher value | AID 624483 | fluorescence intensity (concentration not given with the values) | 360,000 tested, 3.1% active; in the data active = fluorescence intensity above about 16000; inconclusive = no clear call, values can overlap the other calls
# Mtb FBA inh: Mtb fructose-bisphosphate aldolase inhibition. P9WQA3. purified M. tuberculosis FBA, fluorescence read-out. inhibition, % at 1 µM. 360,000 tested, 2.3% active. AID 588726; in the data active = inhibition above about 27%
# Target sequence (P9WQA3 whole entry, looked up): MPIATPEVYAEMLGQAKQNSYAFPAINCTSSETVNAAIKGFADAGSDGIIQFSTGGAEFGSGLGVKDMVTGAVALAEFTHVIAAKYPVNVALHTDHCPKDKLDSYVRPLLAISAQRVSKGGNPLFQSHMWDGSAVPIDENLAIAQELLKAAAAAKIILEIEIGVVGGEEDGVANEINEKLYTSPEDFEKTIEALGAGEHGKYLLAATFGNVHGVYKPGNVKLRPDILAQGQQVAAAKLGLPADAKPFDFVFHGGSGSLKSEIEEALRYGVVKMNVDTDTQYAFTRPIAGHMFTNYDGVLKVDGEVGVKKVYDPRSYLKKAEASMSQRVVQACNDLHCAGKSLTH
# Anthrax LF prot: inhibitors of Bacillus anthracis lethal factor protease; P15917; multiplex microsphere protease cleavage assay, LF; inhibition, % at 10 µM; 360,000 tested, 0.12% active
# Numbers stand for hits; i = inactive; ? = inconclusive; nt = no result shown; + = active, no number. Rule as the data show it, unless noted: active = inhibition above about 30%; inconclusive = no clear call, values can overlap the other calls; inactive = below that.
SMILES,GDH-TPI counter,BoNT-A LC inh2,BoNT F protease,Autofluor counter,Mtb FBA inh,Anthrax LF prot
CC(C)n1c(N2CCCC2)nc2c1c(=O)[nH]c(=O)n2C,i,i,i,i,i,i
Cc1ccc(NC(=O)c2cc([N+](=O)[O-])ccc2N2CCOCC2)cc1S(=O)(=O)N(C)C,42,i,i,i,i,i
CN1C(=O)[C@H]2[C@@H](C3CC3)N3C(=O)CN(CCO)C(=O)[C@@]3(Cc3ccccc3)[C@H]2C1=O,i,i,i,i,i,i
C#CCN(C#N)c1nc(NCC)nc(NC(C)C)n1,i,i,i,23207,i,i
CCCC(=O)Nc1cc(OC)c(OC)cc1C(=O)O,i,i,i,i,i,i
CC(C)Oc1cccc(C(=O)O)c1,i,?,i,18055,i,i
O=C(Nc1ccon1)c1cccc(S(=O)(=O)N2CCCC2)c1,i,i,i,19894,i,i
Cc1ccc(OCCN2C(=O)c3ccccc3C2=O)cc1,i,i,i,22823,i,i
O=C(c1cccc(-c2ccccc2)c1)N1CC[C@@H](N2CCC(O)CC2)[C@H](O)C1,i,i,i,19128,i,i
COc1ccc(-n2cc(CN3CCCC3)c(-c3cccc(F)c3)n2)cc1,i,i,i,i,i,i
CC1(C)CC(=O)C2=C(C1)Nc1ccccc1NC2c1nc2ccccc2[nH]1 (stereo not drawn),32,i,i,i,i,i
CCCC(=O)N1CCN(C2=NS(=O)(=O)c3ccccc32)CC1,i,?,i,23423,i,i
CCOc1ccc2c(=O)c(Oc3ccccc3)c(C)oc2c1,i,i,i,i,i,i
Cc1cccc(CN2CCN(Cc3nc4c(s3)CCCC4)CC2CCO)n1 (stereo not drawn),i,i,i,i,i,i
COc1ccc(CCNC(=O)c2ccc3c(c2)N(Cc2ccc(F)cc2)CCS3)c(OC)c1,i,i,i,i,i,i
Cc1ccc(/C=N/NC(=O)c2ccc3nc[nH]c3c2)o1,62.8,nt,nt,nt,i,nt
Fc1ccccc1OCCCN1CCOCC1,i,i,i,17023,i,i
Cc1cc(-c2ccco2)c(C#N)c2nc3ccccc3n12,31,i,i,i,i,i
CCCCc1c(C)c(C#N)c2nc3ccccc3n2c1NCCN(C)C,i,i,i,i,i,i
COc1ccc(CN2CN(S(=O)(=O)c3cccs3)c3nc4ccccc4nc32)cc1,i,i,i,i,i,i
Cc1c(Br)c([N+](=O)[O-])nn1C(C)C(=O)NCc1cccnc1 (stereo not drawn),i,i,i,20382,i,i
N#Cc1cccc(NC(=O)COc2ccc(-n3ccnc3)cc2)c1,i,i,i,23571,i,i
CN(Cc1nc(-c2ccncc2)no1)S(=O)(=O)c1ccc(Br)cc1,i,i,i,i,i,i
Cc1cccc(C(C(=O)NC2CCCC2)N(C(=O)c2csnn2)C2CC2)c1 (stereo not drawn),i,i,i,i,i,i
Cn1c(=O)c2[nH]c(NN=Cc3ccccc3)nc2n(C)c1=O,i,i,i,i,i,i
SMILES,GDH-TPI counter,BoNT-A LC inh2,BoNT F protease,Autofluor counter,Mtb FBA inh,Anthrax LF prot
COCCSc1nc2sc3c(c2c(=O)n1-c1ccccc1)CCN(C)C3,31,i,i,i,i,i
CCN(CC)S(=O)(=O)c1ccc(S(=O)(=O)N(CC(=O)Nc2ccccc2)CC2CCCO2)cc1 (stereo not drawn),i,i,i,17027,i,i
Cc1ccc(N2C(=O)c3ccccc3NC2c2ccccc2O)cc1 (stereo not drawn),i,i,i,i,i,i
CC1(c2ccc3ccccc3c2)CCC(=O)O1 (stereo not drawn),i,i,i,i,i,i
O=C(N/N=C/C(Cl)=C\c1ccccc1)c1cnccn1,66.4,i,i,i,i,i
O=C(COC(=O)c1cncc(Br)c1)NC1CCCCCC1,i,31.2,i,i,i,i
O=C(Cc1nc2ccccc2[nH]1)N/N=C/c1ccccc1,i,i,i,i,i,i
CCCCCCCC(=O)NN=C1CCN(Cc2ccccc2)CC1,i,i,i,i,i,i
CCOC(=O)CNc1nc(C(C)(C)C)nc2c1nnn2Cc1ccccc1Cl,i,i,i,23473,i,i
O=C(c1ccco1)n1c(=S)nc2ccccn21,52.0,i,i,22668,i,i
CCCOC1OC(=O)c2c1ccc(OC)c2OC (stereo not drawn),i,i,i,i,i,i
CN(CC(=O)O/N=C(\N)c1ccccn1)S(=O)(=O)c1ccccc1,i,i,i,19036,i,i
N#Cc1cc(Cl)c(N2CCOCC2)cc1C#N,i,i,i,i,i,i
COc1ccc(-c2cc(=O)n(-c3nc4ccccc4[nH]3)[nH]2)cc1,i,?,i,23993,i,i
COc1cc(CNC(=O)Nc2nc(C(N)Cc3ccc(C(F)(F)F)cc3)cs2)cc(OC)c1OC (stereo not drawn),i,i,i,i,i,i
Brc1ccc(-c2nnc3c4ccccc4nc(N4CCOCC4)n23)cc1,i,?,i,i,i,?
COc1ccc(NC(=O)C2CCN(S(=O)(=O)c3c(C)noc3C)CC2)cc1,i,i,i,i,i,i
COc1ccc(O)c(C(=O)CC(=O)c2cccnc2)c1,i,i,i,?,115,i
CCc1cc(=O)oc2cc(OCC(=O)OC)c(Cl)cc12,i,?,i,22235,i,i
COc1cccc(/C=C2/Oc3ccccc3N(CC(=O)NCC3CCCO3)C2=O)c1 (stereo not drawn),i,i,i,i,i,i
CCCC1=C(C(=O)OCC)C2(C(=O)Nc3ccccc32)C(C#N)=C(N)O1 (stereo not drawn),i,i,i,22790,i,i
C/C(=N\Nc1nc2ccccc2[nH]1)c1cc2ccccc2o1,32.6,i,i,i,i,i
CC(C)(C)C(=O)N1Cc2cc(-c3ccccc3)ccc2-n2nncc2C1,nt,i,i,i,i,i
CN1CCN(C(=O)c2ccc3c(=O)n(Cc4ccc(Cl)cc4)c(=S)[nH]c3c2)CC1,i,i,i,20632,i,i
COc1ccc(Nc2ncc3c(n2)CC(c2ccccc2)CC3=O)cc1 (stereo not drawn),31,i,i,i,i,i
SMILES,GDH-TPI counter,BoNT-A LC inh2,BoNT F protease,Autofluor counter,Mtb FBA inh,Anthrax LF prot
CCOc1ccc(C2NC(=O)NC(C)=C2[N+](=O)[O-])cc1OC (stereo not drawn),i,i,i,i,i,i
COc1cccc2c1cc1c(=O)n(CC(=O)NCCCc3ccccc3)nc(C)n12,i,i,i,i,i,i
N#Cc1c(Cc2cccc3ccccc23)nn(CCO)c1N,i,i,i,i,i,i
CC1CCCN(CC(O)CN)C1 (stereo not drawn),i,i,i,17684,i,i
Cc1ccc(C2=N/C(=C\c3cccs3)C(=O)N2Nc2ccccc2)cc1,i,120,51,i,i,64
Cc1ccc(O)c(C2=NCCNC(C(F)(F)F)=C2)c1,i,?,i,21465,i,i
O=C(O)C1CC=CCC1C(=O)NCc1ccccc1 (stereo not drawn),i,i,i,22945,i,i
